High-throughput results as filed in PubChem BioAssay.
Compounds with a hit are over-represented: about 10% of the library has one in this group of screens.
GPT2 inhibitor: blocks human glutamate pyruvate transaminase 2; AID 1671188; Q8TD30; Potency, µM (doses to about 57.7 µM), for inactives: at the top dose activity change, negative = inhibition, usual class: inhibitors; 100,000 compounds, 0.25% hits; Recombinant GPT2, coupled pyruvate oxidase/HRP Amplex Red fluorescence; further: nearly all actives have a fitted effect of over 60% in size
Target sequence (Q8TD30 whole entry, looked up): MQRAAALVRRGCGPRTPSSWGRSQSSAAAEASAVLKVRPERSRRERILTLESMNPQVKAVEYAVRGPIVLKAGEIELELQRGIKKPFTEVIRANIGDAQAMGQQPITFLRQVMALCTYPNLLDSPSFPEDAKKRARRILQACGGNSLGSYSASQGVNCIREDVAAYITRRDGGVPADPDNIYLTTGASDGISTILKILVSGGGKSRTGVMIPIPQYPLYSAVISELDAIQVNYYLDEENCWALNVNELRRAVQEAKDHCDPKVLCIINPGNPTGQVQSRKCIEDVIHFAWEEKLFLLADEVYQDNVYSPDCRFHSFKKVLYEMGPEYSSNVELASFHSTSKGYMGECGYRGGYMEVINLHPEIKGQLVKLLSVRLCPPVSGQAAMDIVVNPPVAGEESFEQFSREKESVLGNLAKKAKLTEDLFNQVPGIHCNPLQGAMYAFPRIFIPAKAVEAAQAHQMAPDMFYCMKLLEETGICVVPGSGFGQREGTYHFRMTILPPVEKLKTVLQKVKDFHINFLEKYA
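Fluorescence of coupled pyruvate oxidase/HRP/Amplex Red system (50uM Amplex, 30 min, dark) reports pyruvate formed by GPT2. Enzyme reaction: 10ng/uL GPT2, 2mM L-alanine, 250uM a-KG, 30 min room temperature, pH 7.5; 50uM AOA control.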
NIH3T3 tox: kills NIH 3T3 cells. Potency, µM (highest dose often 96.7 µM), inactives show at the top dose activity change, negative = cytotoxicity, most hits filed as inhibitors. NIH 3T3 viability, CellTiter-Glo ATP luminescence, 48-72 h. 94,000 compounds, 4.3% hits; further: nearly all actives have a fitted effect of over 55% in size
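Cytotoxicity was measured by CellTiter-Glo ATP luminescence after 48 or 72 h compound exposure at 37 °C. Mouse NIH 3T3 fibroblasts were seeded at 400 cells/well and dosed by 23 nL pin transfer.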
NPR1 antag: antagonists of human natriuretic peptide receptor Npr1. P16066. HEK293 hNpr1 GloSensor cGMP, ANP-stimulated luminescence. Potency, µM (series often up to 46.3 µM), without a hit: top-dose activity change, negative = inhibition, most hits filed as inhibitors. 76,000 compounds, 1.6% hits; calls by dose curve; further: nearly all actives have a fitted effect of over 60% in size
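Compound pre-incubated 30 min at room temperature on GloSensor-loaded HEK293 cells stably carrying hNpr1 and the pGS-40F cGMP biosensor. Stimulation uses hNppA at 0.1 nM final; luminescence is taken at baseline and 20 min post-agonist.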
Luciferase inh: blocks purified firefly luciferase enzyme activity. 76,000 compounds, 2.5% hits. P08659. purified P. pyralis luciferase, luminescence, biochemical. Potency, µM (titrated, usually from 115 µM), hits mostly inhibitors; further: nearly all actives have a fitted effect of over 65% in size
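Purified P. pyralis luciferase (10nM final) in 50mM Tris acetate pH 7.5, 10mM Mg acetate, 0.01% Tween-20, 0.05% BSA with 10uM D-luciferin and 10uM ATP. Compounds titrated qHTS. Luminescence imaged on CCD.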
HEK cytotox: kills HEK 293 cells; HEK 293 viability, ATP luminescence (CellTiter-Glo), 48-72 h; 94,000 compounds, 6.6% hits; Potency, µM (doses to about 115 µM), for the others: at the highest dose activity change, negative = cytotoxicity, usual class: inhibitors; further: nearly all actives have a fitted effect of over 60% in size
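qHTS cytotoxicity; HEK 293, 250 cells/well; compound pinned; 48 or 72 hr, 37 degree Celsius, 5% CO2, 95% humidity; CellTiter-Glo, 10 min RT; luminescence (ATP).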
Active calls of the source: *; ! = a repeat was not active; [ ] = dose if it differs, or a comment. Unless noted, the call rests on the fitted dose curve; in most records, active means well fitted curve in the direction sought with a large enough effect; inconclusive means small, poorly fitted or top-dose-only effect, or another doubt; inactive means no such curve, though single readings can be large; an effect the other way counts as inactive or inconclusive. On the % scale 0 is the no-effect control and ±100 the full control effect; potency means the concentration at half of the fitted maximal effect.

For O=C(c1ccc(Cl)cc1)N1CCCC(C(=O)N2CCC(c3nc4ccncc4[nH]3)C2)C1 (stereo not drawn) the results were GPT2 inhibitor 2%, NIH3T3 tox -15% and HEK cytotox -5%.
Cc1ccc([S+](=O)([O-])NC2CCN(c3nccc(Nc4ccccc4F)n3)CC2)cc1 was read as GPT2 inhibitor -12%, NIH3T3 tox 40µM* and HEK cytotox 28µM*.
`O=C(Cc1cccc(Cl)c1)N1CCc2c(n(CCOc3ccccc3)n(-c3ccccc3)c2=O)C1` gave GPT2 inhibitor inactive, NIH3T3 tox inconclusive, NPR1 antag -15%, Luciferase inh inactive and HEK cytotox inconclusive.
O=C(NC1CCCN(c2ccc3nnc(C4CC4)n3n2)C1)c1ccc(Cl)cc1 (stereo not drawn) was read as NIH3T3 tox -26% and HEK cytotox -25%.
For Cc1cccc(CC(=O)NC2CCN(c3cc(-c4cccs4)[nH]n3)C2)c1 (stereo not drawn) the results were GPT2 inhibitor inconclusive, NIH3T3 tox inconclusive, NPR1 antag -16%, Luciferase inh inactive and HEK cytotox 35µM*.
Screening CC(C)N(Cc1cn(Cc2ccccc2)nc1-c1cc2ccccc2o1)CC1CCC(=O)N1 (stereo not drawn) returned GPT2 inhibitor inconclusive, NIH3T3 tox -6%, NPR1 antag 0%, Luciferase inh inactive and HEK cytotox 2%.
COc1ccc(CCNC(=O)c2nc3cccnc3n(C3CCCCC3)c2=O)cc1 was read as GPT2 inhibitor -9%, NIH3T3 tox inconclusive and HEK cytotox inconclusive.
`O=[S+]1([O-])NCC2(CCCN(Cc3ccc(C(F)(F)F)cc3)C2)Nc2ccccc21` (stereo not drawn) gave GPT2 inhibitor inconclusive, NIH3T3 tox inconclusive, NPR1 antag -17%, Luciferase inh inactive and HEK cytotox 32µM*.
For c1ccc(-c2ccccc2Nc2cnc3ccc(N4CCOCC4)nn23)cc1 the results were GPT2 inhibitor -5%[88.5 µM], NIH3T3 tox inconclusive, NPR1 antag -27%[70.6 µM], Luciferase inh inactive and HEK cytotox 89µM*.
CC(C)NC(=O)C1CCCN(Cc2cccc(-c3ccc(F)cc3F)c2)C1 (stereo not drawn) was read as GPT2 inhibitor inactive, NIH3T3 tox inconclusive and HEK cytotox 35µM*.
COc1cccc(CNC(=O)C2CCCN(Cc3cccc(-c4ccccc4OC)c3)C2)c1 (stereo not drawn) was read as GPT2 inhibitor inactive, NIH3T3 tox inconclusive and HEK cytotox inconclusive.
For OCCC1CN(c2cc(C(F)(F)F)ccn2)CCN1CC1CCCCC1 (stereo not drawn) the results were GPT2 inhibitor inactive, NIH3T3 tox inconclusive, NPR1 antag 9%, Luciferase inh inactive and HEK cytotox inconclusive.
O=C(NCc1ccc2c(c1)OCO2)c1nc(-c2ccsc2)c2ccccn12 was read as GPT2 inhibitor inactive, NIH3T3 tox -27%, NPR1 antag 22%, Luciferase inh inconclusive and HEK cytotox inconclusive.
O=C(O)CC1CCCCN(Cc2ccccc2)C1=O (stereo not drawn) was read as GPT2 inhibitor 5%, NIH3T3 tox -17%, NPR1 antag -1%, Luciferase inh inactive and HEK cytotox -18%.
Screening COc1cccc(-c2c(C(=O)NC(C)C)nc3sccn23)c1 returned GPT2 inhibitor inactive, NIH3T3 tox inconclusive and HEK cytotox inconclusive.
Screening COc1cccc(-c2ccc(CN3CCCC3C(=O)N3CCN(c4ncccn4)CC3)cc2)c1 (stereo not drawn) returned GPT2 inhibitor inactive, NIH3T3 tox 20µM* and HEK cytotox inconclusive.
For C=CCOc1c(OC)ccc2c1CN(Cc1ccccc1)C(=O)CCN2CC(C)O (stereo not drawn) the results were NIH3T3 tox inconclusive and HEK cytotox -27%.
For Cc1cccc(C(=O)N2CCCN(c3cc(-c4ccc(Cl)cc4)[nH]n3)CC2)c1 the results were GPT2 inhibitor -21%, NIH3T3 tox inconclusive, NPR1 antag -30%, Luciferase inh inactive and HEK cytotox inconclusive.
OC1CCOC2(CCN(Cc3ccccc3OC(F)(F)F)CC2)C1 (stereo not drawn) was read as GPT2 inhibitor inactive, NIH3T3 tox 2%, NPR1 antag -3%, Luciferase inh inactive and HEK cytotox -1%.
For COc1ccc(F)cc1-c1ccc(CN2CCCCC2C(=O)N2CCc3ccccc3C2)cc1 (stereo not drawn) the results were NIH3T3 tox 40µM* and HEK cytotox 32µM*.
`CC(C)NC(=O)c1ccc2nc(-c3ccccn3)oc2c1` gave GPT2 inhibitor inactive, NIH3T3 tox inconclusive and HEK cytotox 45µM*.
Cn1cc(CN2CCOC[C@H]2c2ncc(-c3ccc(S(C)(=O)=O)cc3)[nH]2)c2ccccc21 was read as GPT2 inhibitor 0%, NIH3T3 tox 35µM*, NPR1 antag -3%, Luciferase inh inactive and HEK cytotox 20µM*.
Screening Cc1ncccc1-c1nc2cc(C(=O)NC3CC3)ccc2o1 returned GPT2 inhibitor inactive, NIH3T3 tox 89µM* and HEK cytotox inconclusive.
`CCOC(=O)C1CCCN(C(=O)C2CC(c3ccccc3)CN(C(=O)c3cccc(F)c3)C2)C1` (stereo not drawn) gave GPT2 inhibitor -7%, NIH3T3 tox inconclusive, NPR1 antag 3%, Luciferase inh inactive and HEK cytotox inconclusive.
Screening Cc1ccccc1C(=O)N1CCN(C(=O)c2nnn3c2COC(c2ccccc2)C3)CC1 (stereo not drawn) returned GPT2 inhibitor inactive, NIH3T3 tox -7%, NPR1 antag -20%, Luciferase inh inactive and HEK cytotox inconclusive.
O=C(NC1CC1)[C@@H]1CN(Cc2ccc(OC(F)(F)F)cc2)C[C@H]1CO was read as GPT2 inhibitor 4%, NIH3T3 tox -26%, NPR1 antag -1%, Luciferase inh inactive and HEK cytotox inconclusive.
Screening O=C(Cc1ccc(F)cc1)N1CCC2(CC1)CC(N(Cc1ccccc1)C1CC1)CCO2 (stereo not drawn) returned GPT2 inhibitor inactive, NIH3T3 tox inconclusive, NPR1 antag inconclusive, Luciferase inh inactive and HEK cytotox inconclusive.
Screening CC(=O)Nc1cccc(-c2ccc3ncn(-c4ccc(F)cc4F)c(=O)c3n2)c1 returned GPT2 inhibitor -3%[88.5 µM], NIH3T3 tox inconclusive, NPR1 antag -2%[70.6 µM], Luciferase inh inactive and HEK cytotox 89µM*.
COc1ccccc1-c1ccnc(N[C@H]2CO[C@H]3[C@@H]2OC[C@@H]3NC(=O)Nc2cccc(C(F)(F)F)c2)n1 was read as GPT2 inhibitor 1%, NIH3T3 tox -26%, NPR1 antag 1%, Luciferase inh inactive and HEK cytotox -3%.
`COc1ccc2c(c1)O[C@H]1[C@H](CO)CN([S+](=O)([O-])c3cccs3)[C@@H]21` gave NIH3T3 tox inconclusive and HEK cytotox 50µM*.
For O=c1[nH]c(C2CCCN(Cc3ccc(-c4cc(F)cc(F)c4)cc3)C2)nc2ccc(F)cc12 (stereo not drawn) the results were GPT2 inhibitor -9%, NIH3T3 tox inconclusive, NPR1 antag -26%, Luciferase inh inactive and HEK cytotox 45µM*!.
